Screens (PubChem BioAssay)
This is a sample that favours compounds with a hit; in the whole collection about 4.8% have one here.
ssDAF-12 act: S. stercoralis DAF-12 activation, primary screen; 370,000 compounds, 1% hits; HEK293 ssDAF-12/GRIP1 lit1-tk-luc reporter, luminescence; % of 3 µM dafachronic acid response; AID 652126; activation, % at 6.8 µM;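 active = activation above the mean over all tested compounds plus 3 SD, cut at about 0.9% in these data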
hcDAF-12 act: H. contortus DAF-12 activation, primary screen; HEK293 hcDAF-12 lit1-tk-luc reporter, luminescence; 0% DMSO, 100% Δ7-dafachronic acid; activation, % at 6.8 µM; 370,000 compounds, 1.4% hits; AID 652067;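 active = activation above the mean of all tested compounds plus 3 SD, cut at about 5.5% in these data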
DAX1 inh-1: inhibitors of DAX1 repression of SF-1 activated StAR promoter. HEK293T StAR-luciferase reporter, SF-1/DAX-1 repression relief. 370,000 compounds, 1.1% hits. inhibition, % at 6.8 µM;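 active = inhibition above the mean over all tested compounds plus 3 SD, cut at about 3.6% in these data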;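 note: higher inhibition means more luminescence from relief of DAX-1 repression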
DAX1 inh-2: NR0B1 (DAX1) inhibition. AID 504766. P51843. 340,000 compounds, 0.99% hits. HEK293 Gal4-DAX1 luciferase reporter, luminescence. inhibition, % at 6.75 µM;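 active = inhibition above the mean over all tested compounds plus 3 SD, cut at about 4.2% in these data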;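 note: inhibition shows as a rise in luminescence from relieved DAX1 repression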
Target sequence (P51843 207-470 limits assumed): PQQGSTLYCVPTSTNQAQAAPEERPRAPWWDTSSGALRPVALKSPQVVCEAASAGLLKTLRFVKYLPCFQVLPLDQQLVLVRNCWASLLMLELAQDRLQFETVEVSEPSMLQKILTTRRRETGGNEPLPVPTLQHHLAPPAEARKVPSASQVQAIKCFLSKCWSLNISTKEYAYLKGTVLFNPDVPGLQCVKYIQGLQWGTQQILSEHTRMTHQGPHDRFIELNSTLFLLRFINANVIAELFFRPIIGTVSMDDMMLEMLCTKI
SMARCA2 activ: activators of SMARCA2 function; activation, % at 9.1 µM; 370,000 compounds, 1% hits; MG213 cells, MMTV-luciferase reporter, dexamethasone, overnight; in the data active = activation above about 7.8%
hgDAF-12 ag: hgDAF-12 agonism, primary luciferase screen | activation, % at 6.8 µM | 370,000 compounds, 1.8% hits | AID 687014 | HEK293 GAL4-hgDAF12 UAS-luciferase reporter, agonist luminescence; normalized to butyrate control;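 active = activation above a cutoff set at the mean of all screened compounds plus 3 SD, cut at about 10% in these data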
SMARCA2 act conf: SMARCA2 activation, confirmation screen. MG213 cells, MMTV-luciferase with dexamethasone, luminescence, overnight; MG213 cells expressing E1A, Rb sequestered; DMSO wells 0%, reference activator 100%. AID 652260. shares compounds with SMARCA2 activ. activation, % at 9.1 µM. 3,500 compounds, 30% hits;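 active = activation above its plate's cutoff, the mean activation of tested wells plus 3 SD, cut at about 7.9% in these data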
VP16 Luc act: activates GAL4-VP16 luciferase, flagging SMARCA2 activator hits | activation, % at 9.1 µM | AID 686939 | 3,500 compounds, 41% hits | HEK293 GAL4-VP16 pG5luc reporter, luciferase luminescence; scaled: DMSO wells 0%, SAHA wells 100% | shares compounds with SMARCA2 activ;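 active = activation above the solvent-only control well mean plus 3 SD, averaged across control plates, cut at about 5.2% in these data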
Of the large screens only hits and unclear results are named; the others gave an inactive call (follow-up assays come after a bar, where shown).

COc1ccc(C(=O)NCCc2nnc3ccc(SCC(=O)N4CCOCC4)nn23)cc1	none
CC(=O)Nc1ccc(Nc2nc(C)nc3c2oc2ccccc23)cc1	none
COc1cccc(/C=N/Nc2ncccc2[N+](=O)[O-])c1OC	none
COc1ccc(/C=N\NC(=O)c2ccc(=O)[nH]n2)cc1O	SMARCA2 activ 12 | SMARCA2 act conf inactive | VP16 Luc act inactive
Cc1cccc2nc(CSc3nnc4ccccn34)cn12	hcDAF-12 act 5.8, SMARCA2 activ 8.4, hgDAF-12 ag 12 | SMARCA2 act conf 9.9 | VP16 Luc act 12
COc1cc(C(=O)NCCOc2cccc3cccnc23)cc(OC)c1OC	SMARCA2 activ 11 | SMARCA2 act conf inactive | VP16 Luc act inactive
CC(C)c1ccc2[nH]c3nc(SCC(=O)N4CCOCC4)nnc3c2c1	SMARCA2 activ 9.7 | SMARCA2 act conf inactive | VP16 Luc act 5.8
COC(=O)CCC(=O)N1CCC(Oc2cccc(C(=O)NCc3ccccn3)c2)CC1	SMARCA2 activ 8.3 | SMARCA2 act conf inactive | VP16 Luc act inactive
Cc1nc2cc3nc(C)sc3cc2s1	SMARCA2 activ 9.0 | SMARCA2 act conf 8.7 | VP16 Luc act 6.7
COc1cccc(NC(=O)N(C)C[C@@H]2OCc3cnnn3CCCC(=O)N([C@@H](C)CO)C[C@H]2C)c1	none
Cc1ccc(C=Nc2ccccc2C(N)=O)o1	none
Cc1ccccc1-c1nnc(SCc2ccccc2)o1	SMARCA2 activ 13 | SMARCA2 act conf inactive | VP16 Luc act inactive
CN(C)C(=O)c1cccc(-c2cnc3c(NC=O)cc(-c4ccccc4Cl)cn23)c1	SMARCA2 activ 9.8, hgDAF-12 ag 11.6 (no result: DAX1 inh-2) | SMARCA2 act conf 19.5 | VP16 Luc act inactive
OC1CCCN(Cc2ccc3ccc4cccc5ccc2c3c45)C1 (centres undefined)	SMARCA2 activ 11 | SMARCA2 act conf 25 | VP16 Luc act inactive
O=C(NC(=S)Nc1cccc(O)c1)C1CCCCC1	SMARCA2 activ 8.2 | SMARCA2 act conf inactive | VP16 Luc act 6.2
C/C(CC(=O)Nc1ccc(F)cc1)=N\NC(=O)c1ccccn1	SMARCA2 activ 9.2, hgDAF-12 ag 11.0 | SMARCA2 act conf inactive | VP16 Luc act inactive
CCC(=O)N1c2ccccc2-c2nnc(SC)nc2OC1c1ccc(OC)c(OC)c1 (centres undefined)	none
COc1ccc(NC(=O)CN2C(=O)NC(C)(c3ccccc3)C2=O)cc1Cl (centres undefined)	none
CCOC(=O)NC(=O)c1cn(N(C)c2ncc(C(F)(F)F)cc2Cl)c(=O)[nH]c1=O	none
CCOCCn1c(CN2CCCCC2)nc2c1c(=O)n(C)c(=O)n2C	SMARCA2 activ 8.1 | SMARCA2 act conf inactive | VP16 Luc act inactive
O=c1oc2cc(Cl)ccc2n1CSc1nc2ccccc2s1	hcDAF-12 act 6.5, SMARCA2 activ 8.8, hgDAF-12 ag 12 | SMARCA2 act conf inactive | VP16 Luc act 11
C=CCSc1n[nH]c(-c2ccc(OCCC)cc2)n1	none (no result: ssDAF-12 act, hcDAF-12 act, DAX1 inh-1, SMARCA2 activ, hgDAF-12 ag)
N/C(=N\OC(=O)c1ccc(Cl)cc1Cl)c1ccncc1	SMARCA2 activ 12 | SMARCA2 act conf 11 | VP16 Luc act 20
COc1cc2nc(Nc3ccc(C)c(Cl)c3)nc(N)c2cc1OC	SMARCA2 activ 9.5 | SMARCA2 act conf inactive | VP16 Luc act inactive
O=C1c2ccccc2C(Nc2ccc(F)c(Cl)c2)N1c1ccccn1 (centres undefined)	none
Cc1cccc(-c2cccc3c4c([nH]c23)[C@@H]2C[C@H](N(C)C(=O)Nc3ccccc3)[C@H]([C@H](C)O)C(=O)N2CC4)c1	SMARCA2 activ 9.2 (no result: DAX1 inh-2) | SMARCA2 act conf inactive | VP16 Luc act inactive
Cc1ccc(C(=O)CNc2ccc(Cl)cc2)cc1	SMARCA2 activ 13.0 | SMARCA2 act conf 12.0 | VP16 Luc act inactive
CCCn1nnc(NC(=O)c2ccc(Cl)cc2Cl)n1	SMARCA2 activ 14 | SMARCA2 act conf inactive | VP16 Luc act 7.8
Cc1ccc([C@@H]2CC(=O)[C@@H]3CN(S(=O)(=O)c4ccc(C)cc4)[C@H](c4ccccc4)C[C@@H]3N2S(=O)(=O)c2ccc(C)cc2)cc1	none (no result: DAX1 inh-2)
CCN(CC)CCNC(=O)CCN1N=C(c2ccccc2)CCC1=O	none
COc1ccc(-c2nc(-c3ccc(O)cc3O)cs2)cc1OC	SMARCA2 activ 8.8, hgDAF-12 ag 12.3 | SMARCA2 act conf 17.7 | VP16 Luc act 11.8
Cc1ccc(/C=C2/CNC/C(=C/c3ccc(C)cc3)C2=O)cc1	SMARCA2 activ 15 | SMARCA2 act conf inactive | VP16 Luc act inactive
Clc1ccc2c(NCCNC3CCCCC3)ccnc2c1	SMARCA2 activ 12 | SMARCA2 act conf inactive | VP16 Luc act inactive
COc1ccc(C(=O)Nc2ccc3c(c2)n(C)c(=O)n3C)cc1OC	none
COc1ccccc1CN1C(=O)C(Cc2ccccc2)ON=C1c1ncccc1C (centres undefined)	none (no result: DAX1 inh-2)
O=C(COC(=O)c1ccc(Cl)nc1)Nc1ccc2c(c1)CCC2	SMARCA2 activ 9.1 | SMARCA2 act conf inactive | VP16 Luc act inactive
CCc1cc(=O)oc2cc(OCC(=O)NCCCN3CCOCC3)c(Cl)cc12	SMARCA2 activ 8.4 | SMARCA2 act conf inactive | VP16 Luc act inactive
O=C(NCc1ccccc1)c1ccc(NC(=O)C2CCCO2)cc1 (centres undefined)	none
NC(=S)c1ncc(C(F)(F)F)cc1Cl	SMARCA2 activ 8.6 | SMARCA2 act conf inactive | VP16 Luc act inactive
CC(=O)Nc1cc2c(cc1Cl)-c1ccccc1C2	none
Cc1ccc(Cc2cnc(NC(=O)C3CCCO3)s2)cc1 (centres undefined)	ssDAF-12 act 1.0, SMARCA2 activ 8.8, hgDAF-12 ag 12.9 | SMARCA2 act conf 10.5 | VP16 Luc act 7.9
Fc1ccc(NC(=S)N2CCN(c3ccccn3)CC2)cc1Cl	none
Cc1ccc(OCC(=O)Nc2cccc(C)n2)c(C)c1	SMARCA2 activ 10.5, hgDAF-12 ag 10.8 | SMARCA2 act conf inactive | VP16 Luc act 11.6
N#Cc1ccc2c(=O)n(-c3ccccc3)sc2c1	none
O=[N+]([O-])c1ccc2c(c1)[nH]c(=S)n2-c1ccccc1	none
CCN(CC)S(=O)(=O)c1ccc(/C=C/C(=O)OCC(=O)N(C)C)cc1	none
Cc1ccc(N(CC(=O)N/N=C/c2cccs2)S(C)(=O)=O)cc1	none
CCCC(=O)Nc1ccc(NC(=O)c2ccco2)c(OC)c1	DAX1 inh-1 3.7, SMARCA2 activ 9.7 | SMARCA2 act conf inactive | VP16 Luc act 6.5
Cc1ccc(NC(=O)C(=O)NCCCN2CCCC2=O)c(C)c1	none
Cc1cc2cc(C#N)c(N3CCN(S(C)(=O)=O)CC3)nc2cc1C	SMARCA2 activ 9.1 | SMARCA2 act conf inactive | VP16 Luc act inactive
